Reference: the supplement of paper PMC3334620
Over roughly 33,000 sequences, “E-score (-0.5 to 0.5)” has its median near -0.013; the highest 2% begin near 0.3. Shown is part of a subset that was picked to be rich in the highest values.

The sequences below were run against T1, Msn1 (UniProt P22148) (assay: PBM E-score (8-mer binding enrichment) (E-score (-0.5 to 0.5)); higher = stronger / more preferred TF binding). Conditions: protein concentration: 200 nM; construct: GST-full length.
T1 sequence: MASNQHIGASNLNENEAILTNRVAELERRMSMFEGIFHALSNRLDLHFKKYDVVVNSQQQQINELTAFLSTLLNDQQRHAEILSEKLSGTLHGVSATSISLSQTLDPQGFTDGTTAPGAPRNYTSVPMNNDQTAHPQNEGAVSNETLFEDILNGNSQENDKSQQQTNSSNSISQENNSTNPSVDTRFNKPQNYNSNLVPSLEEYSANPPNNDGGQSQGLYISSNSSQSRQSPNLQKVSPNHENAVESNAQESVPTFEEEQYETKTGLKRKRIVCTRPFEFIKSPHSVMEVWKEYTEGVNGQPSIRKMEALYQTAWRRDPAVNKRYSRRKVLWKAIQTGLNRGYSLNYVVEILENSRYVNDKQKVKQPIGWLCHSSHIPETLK
Method: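 Universal 'all 10-mer' protein binding microarrays (Agilent AMADID 015681) probed with GST-tagged S. cerevisiae TFs (full-length or DBD) made by in vitro transcription/translation (PURExpress), about 100-200 nM. Bound TF was detected with fluorescent anti-GST. Each ungapped 8-mer (which stands for itself and its reverse complement) is scored by the PBM enrichment score (E-score), a modified Wilcoxon-Mann-Whitney statistic from -0.5 to +0.5, computed with the Universal PBM Analysis Suite. Scale: above 0.35 generally sequence-specific binding.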

Row | Sequence | PBM E-score
1 | CGGAGGAC | 0.0943
2 | GAAATGTA | 0.245
3 | AAGAGGGT | -0.12
4 | GACCTATC | 0.0973
5 | CAACCATG | 0.0589
6 | AAGTACGA | 0.133
7 | ACATTTAC | 0.333
8 | CACATGCC | 0.0209
9 | AACATGAC | 0.0901
10 | ATTTGACG | 0.15
11 | GGGGACAA | 0.456
12 | GACGGACC | -0.0404
13 | CGTTTGTC | 0.44
14 | CAACCATC | -0.177
15 | GAGGACCA | -0.184
16 | ATATTGTC | 0.427
17 | GCCGTCGC | -0.0331
18 | ACGTACAA | 0.234
19 | AATATGTA | 0.335
20 | CACATTTA | 0.15
21 | ACATTGTC | 0.411
22 | AGAACAAA | 0.303
23 | CCGACAAG | 0.13
24 | CAATAGCA | -0.168
25 | GTTGGAAA | 0.165

Row | Sequence | PBM E-score
26 | CGGGGACC | -0.1
27 | AAGCAAAG | -0.064
28 | TAAGTACA | 0.287
29 | CGTGCTGC | -0.144
30 | ACATATGT | 0.28
31 | CCCTCGAG | -0.11
32 | GCTGTCCA | 0.159
33 | AAATGTGG | 0.147
34 | CTGACATC | 0.143
35 | ACGTCCTA | 0.354
36 | CGAGTGAC | 0.0781
37 | GCGGCTCC | -0.285
38 | GCGGGACA | 0.359
39 | ATCTGTCA | 0.159
40 | GGCTAAGA | 0.0666
41 | GCTAGACA | 0.212
42 | CGAGAGTC | -0.131
43 | AAGGACAC | 0.449
44 | ACATATCA | 0.319
45 | AGACAAGA | 0.3
46 | ATGTCTCA | 0.446
47 | ATGCAGAG | -0.253
48 | GATTCTAA | 0.0481
49 | GCGGACAC | 0.162
50 | ACCTTCTG | -0.0438

Row | Sequence | PBM E-score
51 | AAGTTGTC | 0.298
52 | GGGCCTAA | -0.0118
53 | GGGTCCGA | -0.115
54 | GCTGCTCC | -0.218
55 | CACTTTCC | -0.221
56 | CTTGGAGA | -0.00816
57 | AATCTTGG | 0.0184
58 | CCAATTCC | 0.0443
59 | AAAGTCGT | 0.223
60 | ACTAGGAC | 0.426
61 | ATGTCTGG | 0.323
62 | CCCGTCGC | -0.27
63 | AGGTCCAC | -0.067
64 | GAGCCGCC | -0.217
65 | CATGTCCC | 0.459
66 | ATATGTAA | 0.131
67 | GTAAAGTA | 0.0255
68 | CAAGCGTA | -0.0459
69 | ATCTCCGC | -0.208
70 | AATGTCGT | 0.442
71 | GACATCCC | 0.374
72 | TACAAGGA | 0.197
73 | GAAATGTC | 0.487
74 | AAATATAC | 0.0952
75 | GTCCGAAA | 0.312

Row | Sequence | PBM E-score
76 | TGTCTCAA | 0.384
77 | CGTACTAA | 0.093
78 | AAGACAGT | 0.0956
79 | AGTTTGTA | 0.182
80 | TCCTTGCA | 0.0515
81 | CATGTCTA | 0.268
82 | GCATGTCA | 0.261
83 | AACAAAGA | 0.139
84 | ATTACAAT | 0.155
85 | ACTAAAAG | 0.0984
86 | TAAGTTAA | -0.0568
87 | ACTGTCTC | -0.00421
88 | ACAAGTCC | 0.363
89 | AGTAGGCA | -0.07
90 | ACAAACAG | 0.276
91 | ACACAATA | 0.15
92 | GGGTTAGA | -0.178
93 | CGTGGGAA | -0.0248
94 | GCAAGACA | 0.157
95 | GACATTTA | 0.474
96 | ATCTTGTC | 0.246
97 | AGGACTTA | 0.36
98 | GGAGGACC | -0.25
99 | ATGTCTTA | 0.423
100 | CGACATAA | 0.286

Row | Sequence | PBM E-score
101 | GTAGACAA | 0.309
102 | ATCGTCTA | 0.0246
103 | AAGCGAGA | -0.127
104 | CAAGTCCC | 0.148
105 | AACATAGC | 0.13
106 | ATGACAGA | 0.137
107 | GATTGTCA | 0.245
108 | CAATAAGC | 0.00863
109 | CTTGTCCA | 0.464
110 | AGCTCCAT | -0.251
111 | CTAATGAC | -0.12
112 | ACATTAGC | 0.147
113 | TTCCTAAA | 0.0739
114 | GGTGACAC | -0.0303
115 | GGTACAAC | 0.188
116 | ACGAGACA | 0.275
117 | GATTGTCC | 0.458
118 | TATAATCA | 0.169
119 | ATCCGAAT | 0.309
120 | CGACAGAA | 0.167
121 | AGGTGTCC | 0.263
122 | AGAAAACT | 0.116
123 | GTAGTACA | 0.167
124 | CCGGACAA | 0.452
125 | ACTTCGCT | -0.0222

Row | Sequence | PBM E-score
126 | CTGGGCCC | -0.252
127 | CCCTAAAC | -0.171
128 | GATTGGAC | 0.109
129 | TAGTACAA | 0.321
130 | TTTACAAA | 0.12
131 | ATAGACTA | 0.00413
132 | AGTATCAA | 0.217
133 | ACACAAAC | 0.0132
134 | CAACCAGC | -0.114
135 | AAGGGCGG | -0.21
136 | ACACGGAG | 0.00035
137 | GACATGAA | 0.308
138 | CTCTATGC | -0.0926
139 | ATGCGACG | -0.249
140 | GATGGACC | 0.0221
141 | CAATTGAG | -0.0282
142 | CCATACCA | 0.0887
143 | CAGTTGTA | 0.069
144 | TACATCTA | 0.105
145 | CACACAAA | 0.115
146 | ATTCGGAC | 0.339
147 | TGCAGGAA | 0.0458
148 | AGGGACAG | 0.107
149 | CGGACTGA | 0.0816
150 | CCTAACGC | -0.129

Row | Sequence | PBM E-score
151 | GTGACACA | 0.286
152 | CATATTAG | 0.193
153 | ACAAGACG | 0.0049
154 | CCGCTCTA | 0.0134
155 | GTTGAATA | 0.0705
156 | GCACCCAC | -0.091
157 | AGTCCGGA | 0.267
158 | GGAACCCC | -0.334
159 | CAATGTAC | 0.195
160 | AGGCAAAA | 0.163
161 | GTAGGACA | 0.479
162 | AGACTTTA | 0.0848
163 | AGGCGTAG | -0.189
164 | ATTAAAAA | 0.327
165 | CTTCAGGC | -0.0893
166 | CCTCAAGC | -0.277
167 | ATAAAGTC | 0.305
168 | AGGGCCTC | -0.236
169 | ATACGACA | 0.133
170 | CACATAAC | 0.0195
171 | GAGGGAGA | -0.218
172 | GTAGGAGA | -0.204
173 | CCTGCAAA | -0.188
